High-throughput results as filed in PubChem BioAssay.
A selection: hits, their analogues and other compounds. The true share with any hit is near 4.6%.
PNC inhibitor: perinucleolar compartment assembly inhibition. PC3M PTB-GFP, PNC prevalence imaging, 16 h; active compounds read low. activity change (PNC), negative = inhibition, % at 10 µM. 3.1% of 140,000 active. AID 2417;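 active = readout at or below -70, meaning at least 70% loss of cells showing the perinucleolar compartment, a nuclear body marking cancer cells; inconclusive = readout between -30 and a set limit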;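 note: plate controls were DMSO wells for no effect and camptothecin positive control wells for full effect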
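Compounds are pinned in duplicate onto adhered PC3M cells stably expressing GFP-tagged PTB and incubated 16 h at 37 C. Cells are then fixed, nuclei stained with Hoechst, and PNC-positive cells counted.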
TexasRed fluor: alters Texas Red total fluorescence, flagging assay interference; AID 1479; Potency, µM (doses to about 106 µM), without a hit: top-dose fluorescence change, negative = quenching; 0.29% of 280,000 active; TRb/SRC2 Texas Red total fluorescence interference; active = well fitted curve in either direction with a large enough effect; inconclusive = small, poorly fitted or top-dose-only effect; note: potency is the fitted concentration of half-maximal effect
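Human TRβ ligand-binding domain (0.6 uM) and Texas Red SRC2 peptide (20 nM) in Tris buffer with 1 uM T3 and 5% DMSO were incubated with pinned compound for 5 hr at ambient temperature. Total fluorescence was computed as S + 2P (555/632 nm).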
Tau ThT inhib: blocks human tau fibril formation measured by thioflavin T; P10636; recombinant tau K18 P301L, heparin-induced fibrillization, ThT fluorescence; Potency, µM (highest dose often 57.4 µM), without a hit: at the top dose activity, negative = inhibition, usual class: inhibitors; 2.1% of 270,000 active; note: potency is the fitted concentration of half-maximal effect; nearly all actives have a fitted effect of over 55% in size
Target sequence (P10636 561-689 P618L limits assumed): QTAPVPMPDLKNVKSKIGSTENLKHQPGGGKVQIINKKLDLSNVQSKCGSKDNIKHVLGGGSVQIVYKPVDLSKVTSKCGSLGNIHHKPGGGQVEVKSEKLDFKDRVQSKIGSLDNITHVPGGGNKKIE
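Recombinant human tau K18 fragment […] carrying P301L, 15 uM unlabeled plus 0.24 uM Alexa 594-labeled, was fibrillized with 20 uM heparin in 100 mM sodium acetate pH 7 for 6 hr at 37 C; 30 uM ThT fluorescence read after 1 hr.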
Tau fluor cs: counter-screen for tau fibril formation inhibitors | Potency, µM (titrated, usually from 57.7 µM), inactives show at the top dose activity change, negative = decrease | AID 1463 | tau K18 P301L (four-repeat tau fragment) Alexa594 fluorescence, heparin fibrillization | 0.93% of 280,000 active; note: potency is the fitted concentration of half-maximal effect; nearly all actives have a fitted effect of over 55% in size
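Human K18 P301L tau (15 uM unlabeled plus 0.24 uM Alexa 594-labeled, final) in 100 mM sodium acetate pH 7 was mixed with compound and 20 uM heparin and incubated 6 hr at 37 C.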
TRb SRC2 PPI: disrupts binding of human TR beta to SRC2 | Potency, µM (doses to about 106 µM), for the others: top-dose activity change, negative = inhibition, hits mostly inhibitors | TRbeta-SRC2 peptide binding, fluorescence polarization; receptor liganded with 1 µM T3 | 0.065% of 280,000 active | AID 1469;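 note: potency is the fitted concentration of half-maximal effect; plate controls were bound peptide for no effect and peptide without receptor for full effect; nearly all actives have a fitted effect of over 50% in size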
Target sequence (P10828 whole entry, looked up): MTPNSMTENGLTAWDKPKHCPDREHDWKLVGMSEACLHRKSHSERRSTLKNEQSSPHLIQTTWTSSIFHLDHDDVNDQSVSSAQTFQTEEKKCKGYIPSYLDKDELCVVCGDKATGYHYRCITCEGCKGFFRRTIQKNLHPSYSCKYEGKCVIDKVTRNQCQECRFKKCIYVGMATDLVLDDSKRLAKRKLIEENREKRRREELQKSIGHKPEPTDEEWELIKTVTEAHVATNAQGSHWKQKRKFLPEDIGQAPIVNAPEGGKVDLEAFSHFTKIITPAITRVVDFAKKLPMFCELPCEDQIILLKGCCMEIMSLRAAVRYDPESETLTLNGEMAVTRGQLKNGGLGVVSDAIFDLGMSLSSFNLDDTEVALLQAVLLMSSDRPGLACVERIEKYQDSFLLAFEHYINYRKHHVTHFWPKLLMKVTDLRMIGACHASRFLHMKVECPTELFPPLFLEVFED
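Quantitative HTS by FP: 0.6 uM TRb LBD, 20 nM labeled SRC2 20-mer, 1 uM T3, 5% DMSO; 5 hr ambient incubation; % activity per concentration and potencies from concentration series.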
Tau fibril FP: tau fibrillization inhibition (FP); P10636; K18 P301L tau heparin fibrillization, Alexa594 FP, 6 h; Potency, µM (series often up to 57.7 µM), without a hit: at the highest dose activity, negative = inhibition, actives largely listed as inhibitors; 0.39% of 280,000 active; AID 1468; note: potency is the fitted concentration of half-maximal effect; nearly all actives have a fitted effect of over 55% in size
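Read-out: fluorescence polarization of Alexa 594-labeled tau (0.24 uM), 555 nm excitation, 632 nm emission. Mixtures held 15 uM unlabeled K18 P301L, compound and 20 uM heparin, pH 7 acetate buffer, incubated 6 hr at 37 C.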
Starred values were filed as active, the others as inactive; ? = inconclusive; · = no result shown; [ ] = dose if it differs, or a comment. Unless noted, calls come from the whole dose curve; as a rule, active = well fitted curve in the direction sought with a large enough effect; inconclusive = small, poorly fitted or top-dose-only effect, or another doubt; inactive = no such curve, though single readings can be large; an effect the other way counts as inactive or inconclusive. Unless noted, % is set by controls: 0 for no effect and ±100 for the full control effect.

SMILES	PNC inhibitor	TexasRed fluor	Tau ThT inhib	Tau fluor cs	TRb SRC2 PPI	Tau fibril FP
CCOP(=O)(OCC)C1(O)C(=O)Nc2ccccc21 (centres undefined)	-18	-1%	-3%	-5%	1%	1%
C#C[C@]1(O)CC[C@H]2[C@@H]3CCC4=CC(=O)CC[C@]4(C)[C@H]3CC[C@@]21C	23	-3%	-7%	-10%	4%	-10%
COc1ccc(OC)c(C(O)C(C)N)c1 (centres undefined)	21	-1%	-14%	-12%	-1%	-2%
COC(=O)C(=O)N1CC2(C)CNCC(C)(C1)C2=O	·	1%	-9%	1%	-3%	-3%
Cc1sc2ncn(CC(=O)NCCCC(=O)N3CCC4(CC3)OCCO4)c(=O)c2c1C	80	-6%	-2%	0%	8%	-7%
O=C1C=C2C(=CCOC2O)O1 (centres undefined)	·	3%[201 µM]	2.2µM*	-19%	5%[201 µM]	2µM*
CCOC(=O)C(NC(C)=O)C(OC(C)=O)c1cccc(N(CCCl)CCCl)c1 (centres undefined)	-119*	0%	13%	11%	13%	12%
COc1ccc(-c2c(C)nn3c(-c4ccccc4)cc(C)nc23)cc1OC	·	-15%	?	-29%	-4%	10%
COC[C@H]1OC(=O)c2coc3c2[C@@]1(C)C1=C(C3=O)[C@H]2CCC(=O)[C@@]2(C)C[C@H]1OC(C)=O	·	24%	14µM*	?	-23%	28µM*
CC1=NN(c2ccccc2)C(=O)C1/C=C1/C(=O)NC(=O)N(c2cc(C)cc(C)c2)C1=O (centres undefined)	13	-2%	11µM*	-26%	3%	-12%
COc1ccc(-c2nc(CSCC(=O)N3CCC4(CC3)OCCO4)c(C)o2)cc1OC	4	2%	-13%	3%	1%	-2%
N#C/C(N)=C(/N)C#N	·	-3%	·	·	-4%	·
CC(C)Oc1ccc(Cc2c(O)[nH]c(=O)[nH]c2=O)cc1	11	-1%	?	-9%	-7%	?
O=C(C(=O)N1CCOCC1)c1cn(Cc2ccccc2)c2ccccc12	·	-1%	-4%	-12%	-2%	0%
Cc1[nH]c2ccccc2c1/C=N/O	-86*	-1%	-4%	-1%	-24%	10%
C=CCC1(Nc2ccccc2)CC(C)N(C)CC1C (centres undefined)	·	-4%	-7%	-7%	2%	-1%
C=CCn1c(O)c(C(C)=O)c(=O)[nH]c1=O (tested in a mixture with another compound)	·	1%	-6%	1%	0%	1%
c1ccc(SSc2ccccc2)cc1	5	1%	25µM*	-19%	-3%	13µM*
CN1CCN(c2ccc3nccnc3c2)CC1	·	-2%	1%	0%	-3%	-11%
COc1ccc(C(=O)C(Cc2ccccc2)N(C)C)cc1 (centres undefined)	?	2%	?	-17%	0%	-2%
CN(C)c1ccc(NC(=O)c2sc3nc4c(cc3c2N)N2CCC4CC2)cc1	·	14µM*[quencher]	?	?	-8%	-7%
COc1cc2c3cc1Oc1cc(ccc1O)C[C@@H]1c4c(cc(OC)c(O)c4Oc4ccc(cc4)C[C@H]3N(C)CC2)CCN1C	-97*	-7%	?	-12%	-3%	4%
CCN(CC)S(=O)(=O)c1cccc(N=Nc2c(O)n(CC)c(=S)n(CC)c2=O)c1	·	-1%	16µM*	?	10%	9%
Cc1cc(NC(=O)COC(=O)c2c(C)nn(Cc3ccccc3)c2Cl)no1	4	0%	-4%	-4%	-4%	-14%
COc1ccc2c(c1)NP(=S)(Oc1ccccc1)N2 (centres undefined)	·	-4%	8.9µM*	?	5%	?
SMILES	PNC inhibitor	TexasRed fluor	Tau ThT inhib	Tau fluor cs	TRb SRC2 PPI	Tau fibril FP
O=C1NC(=O)C(=Cc2ccccc2Oc2ccc(F)cc2)C(=O)N1	·	1%	?	-4%	0%	3%
O=c1[nH]c(=O)n(Cc2ccc(F)cc2)c(O)c1C=NCCCO	3	-5%	-1%	4%	2%	10%
O=C1OC(c2cc(I)c(O)c(I)c2)(c2cc(I)c(O)c(I)c2)c2ccccc21	·	?	13µM*	7.1µM*[quencher]	13%	?
CC(=O)[C@@H]1CC[C@H]2[C@@H]3CC[C@@H]4CC(=O)CC[C@]4(C)[C@H]3CC[C@]12C	·	-1%	-8%	-11%	-1%	-1%
CCN(CCCl)Cc1ccccc1Br	·	-4%	-17%	0%	-4%	8%
O=C(Cc1ccccc1)N1CCN(Cc2ccccn2)CC1	-84*	3%	3%	3%	-19%	7%
CC1CCCN(C(=O)CCl)C1 (centres undefined)	-116*	0%	2%	5%	3%	0%
Cc1cccc(N2C(=O)NC(=O)/C(=C\c3ccc4c(c3)CCCN4Cc3ccccc3)C2=O)c1	-2	10%	?	-15%	12%	-14%
O=C1Nc2ccccc2/C1=C/c1cnc[nH]1	32	-3%	?	0%	-4%	6%
Cc1ccccc1CN1C(=O)CN=C(c2ccccc2)c2cc(Cl)ccc21	·	0%	-1%	-7%	-6%	-11%
CSc1nc(N)c(N=Nc2ccc([As](=O)(O)O)cc2)c(=O)[nH]1	·	-9%	20µM*	?	-5%	-9%
ClC1=C(Cl)C(Cl)(C2(Cl)C(Cl)=C(Cl)C(Cl)=C2Cl)C(Cl)=C1Cl	·	32µM*[quencher]	·	·	?	·
CCCCn1c(O)c(C(CC)=NCCN2CCCCC2)c(=O)[nH]c1=O	-89*	-1%	?	-6%	-2%	-11%
C=CCc1cc(OC)c2c(c1)OCO2	·	-1%	·	·	-8%	·
CC(C(N)=O)N1CC(c2ccccc2)CC1=O (centres undefined)	2	0%	-10%	1%	6%	-4%
Cc1cccc(CN2CCCC(C(=O)c3ccc(C(F)(F)F)cc3)C2)n1 (centres undefined)	·	0%	3%	4%	3%	8%
O=C(Nc1ccc2nc(-c3cccs3)c(-c3cccs3)nc2c1)NC1CC1	-29	3%	?	?	1%	22µM*
O=S1(=O)CCN(CCc2c[nH]c3ccccc23)CC1	·	0%	0%	2%	-4%	8%
O=C1CSC2(CN3CCC2CC3)N1 (centres undefined)	17	4%	-5%	-6%	-2%	-5%
O=C1NC(=O)C(=Cc2ccc(-c3cc(Cl)ccc3[N+](=O)[O-])o2)C(=O)N1	·	-3%	7.9µM*	-26%	5%	-4%
NC[C@H](CP(=O)(O)O)c1ccc(Cl)cc1	·	-2%	-8%	-7%	4%	-4%
COC1=CC23CCCN2CCc2cc4c(cc2C3C1O)OCO4 (centres undefined)	·	-2%	35µM*	?	2%	?
Cc1cc(C)cc(-n2c(O)c(C=Nc3ccc(N4CCOCC4)cc3)c(=O)[nH]c2=S)c1	-11	1%	?	-8%	1%	6%
O=[N+]([O-])c1ccc(Sc2nc3ccccc3o2)c([N+](=O)[O-])c1	32	-6%	14µM*	8.9µM*[quencher]	-5%	?
